{"source": "PubChem BioAssay", "key": {"[1]": {"assay": "viability loss in pontine glioma line – cell-based, JHH-DIPG-1, MIPE4.0, CellTiter-Glo, qHTS, dose response (AID 1347062; cut-off not given, nearly all actives have AC50 up to about 27 µM)", "conditions": "JHH-DIPG-1 viability, CellTiter-Glo ATP luminescence"}, "[2]": {"assay": "viability loss in pontine glioma line – cell-based, SU-DIPG-IV, MIPE4.0, CellTiter-Glo, qHTS, dose response (AID 1347063);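 also: compound exposure lasted 48 hours before the viability readout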", "conditions": "CellTiter-Glo ATP luminescence"}, "[3]": {"assay": "viability loss in pontine glioma line – cell-based, SU-DIPG-XIII, MIPE5.0, CellTiter-Glo, qHTS, dose response (AID 1347064; cut-off not given, nearly all actives have AC50 up to about 23 µM)", "conditions": "CellTiter-Glo ATP luminescence"}, "[4]": {"assay": "viability loss in pontine glioma line – cell-based, SU-DIPG-XXV, MIPE5.0, CellTiter-Glo, qHTS, dose response (AID 1347065; cut-off not given, nearly all actives have AC50 up to about 26 µM;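 also: cells exposed to compound for 48 hours before ATP readout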)", "conditions": "CellTiter-Glo ATP luminescence"}, "[5]": {"assay": "growth inhibition of DIPG cells – cell-based, MIPE4.0 library, CellTiter-Glo luminescence, qHTS (AID 1347066);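 also: cells exposed to compound for 48 hours before readout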", "conditions": "SU-DIPG-VI viability, CellTiter-Glo ATP luminescence"}, "[6]": {"assay": "JHH-DIPG-1 glioma cell viability, MIPE5.0 library, CellTiter-Glo luminescence, qHTS (AID 1347067; cut-off not given, nearly all actives have AC50 up to about 26 µM;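 also: cells exposed to compound for 48 hours before readout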)", "conditions": "JHH-DIPG-1 glioma viability, CellTiter-Glo ATP luminescence"}, "[7]": {"assay": "growth inhibition of DIPG cells – cell-based, MIPE5.0 library, qHTS (AID 1347068; cut-off not given, nearly all actives have IC50 up to about 30 µM)", "conditions": "SU-DIPG-XXV viability"}, "[8]": {"molecular_target": "Mitogen-activated protein kinase 7 (Homo sapiens) (UniProt Q13164)", "sequence (Q13164 whole entry, looked up, the tested form may be a part)": "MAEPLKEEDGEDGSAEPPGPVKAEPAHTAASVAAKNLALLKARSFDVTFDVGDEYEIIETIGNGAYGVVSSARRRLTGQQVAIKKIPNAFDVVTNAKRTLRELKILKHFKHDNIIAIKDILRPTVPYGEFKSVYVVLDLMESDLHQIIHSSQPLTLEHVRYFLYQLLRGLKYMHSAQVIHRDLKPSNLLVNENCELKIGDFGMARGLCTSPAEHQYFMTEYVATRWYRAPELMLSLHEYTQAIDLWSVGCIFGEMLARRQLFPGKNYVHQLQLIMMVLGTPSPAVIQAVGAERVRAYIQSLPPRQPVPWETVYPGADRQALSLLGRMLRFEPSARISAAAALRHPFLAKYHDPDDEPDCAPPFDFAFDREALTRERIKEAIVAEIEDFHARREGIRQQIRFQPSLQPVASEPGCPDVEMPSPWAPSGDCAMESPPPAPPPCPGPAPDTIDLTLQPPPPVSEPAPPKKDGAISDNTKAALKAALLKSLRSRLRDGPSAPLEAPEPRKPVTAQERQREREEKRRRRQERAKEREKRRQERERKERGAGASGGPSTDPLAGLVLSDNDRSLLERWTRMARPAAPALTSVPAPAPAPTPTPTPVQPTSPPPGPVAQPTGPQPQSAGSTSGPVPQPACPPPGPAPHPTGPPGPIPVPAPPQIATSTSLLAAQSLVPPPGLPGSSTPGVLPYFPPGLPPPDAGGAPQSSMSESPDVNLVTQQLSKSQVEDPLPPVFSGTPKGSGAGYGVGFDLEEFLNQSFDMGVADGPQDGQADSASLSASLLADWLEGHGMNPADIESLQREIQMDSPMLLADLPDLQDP", "assay": "Gal4-ERK5 driven luciferase induction – cell-based, HTS, primary screen (AID 1508626;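 active = luciferase signal above three times the same-plate solvent-only control wells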;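 also: luciferase driven by Gal4-ERK5 fusion binding five Gal4 sites before minimal TATA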)", "conditions": "HeLa Gal4-ERK5 transactivation, 18 h, at 5 µM, stronger effect = higher value"}, "[9]": {"assay": "galactose survival enhancers in mitochondrial complex I cybrids – cell-based, galactose medium, ATP luminescence, primary screen (AID 1645843;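 active = z-score of at least 1.8 in each of two replicates, scored against plate mean and spread of sample wells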;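 also: positive z means more ATP and so rescue of galactose-driven cybrid death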)", "conditions": "complex I mutant cybrid cells, 72 h, stronger effect = higher value"}, "[10]": {"molecular_target": "ATP-dependent translocase ABCB1 (Homo sapiens) (UniProt P08183)", "sequence (P08183 whole entry, looked up)": "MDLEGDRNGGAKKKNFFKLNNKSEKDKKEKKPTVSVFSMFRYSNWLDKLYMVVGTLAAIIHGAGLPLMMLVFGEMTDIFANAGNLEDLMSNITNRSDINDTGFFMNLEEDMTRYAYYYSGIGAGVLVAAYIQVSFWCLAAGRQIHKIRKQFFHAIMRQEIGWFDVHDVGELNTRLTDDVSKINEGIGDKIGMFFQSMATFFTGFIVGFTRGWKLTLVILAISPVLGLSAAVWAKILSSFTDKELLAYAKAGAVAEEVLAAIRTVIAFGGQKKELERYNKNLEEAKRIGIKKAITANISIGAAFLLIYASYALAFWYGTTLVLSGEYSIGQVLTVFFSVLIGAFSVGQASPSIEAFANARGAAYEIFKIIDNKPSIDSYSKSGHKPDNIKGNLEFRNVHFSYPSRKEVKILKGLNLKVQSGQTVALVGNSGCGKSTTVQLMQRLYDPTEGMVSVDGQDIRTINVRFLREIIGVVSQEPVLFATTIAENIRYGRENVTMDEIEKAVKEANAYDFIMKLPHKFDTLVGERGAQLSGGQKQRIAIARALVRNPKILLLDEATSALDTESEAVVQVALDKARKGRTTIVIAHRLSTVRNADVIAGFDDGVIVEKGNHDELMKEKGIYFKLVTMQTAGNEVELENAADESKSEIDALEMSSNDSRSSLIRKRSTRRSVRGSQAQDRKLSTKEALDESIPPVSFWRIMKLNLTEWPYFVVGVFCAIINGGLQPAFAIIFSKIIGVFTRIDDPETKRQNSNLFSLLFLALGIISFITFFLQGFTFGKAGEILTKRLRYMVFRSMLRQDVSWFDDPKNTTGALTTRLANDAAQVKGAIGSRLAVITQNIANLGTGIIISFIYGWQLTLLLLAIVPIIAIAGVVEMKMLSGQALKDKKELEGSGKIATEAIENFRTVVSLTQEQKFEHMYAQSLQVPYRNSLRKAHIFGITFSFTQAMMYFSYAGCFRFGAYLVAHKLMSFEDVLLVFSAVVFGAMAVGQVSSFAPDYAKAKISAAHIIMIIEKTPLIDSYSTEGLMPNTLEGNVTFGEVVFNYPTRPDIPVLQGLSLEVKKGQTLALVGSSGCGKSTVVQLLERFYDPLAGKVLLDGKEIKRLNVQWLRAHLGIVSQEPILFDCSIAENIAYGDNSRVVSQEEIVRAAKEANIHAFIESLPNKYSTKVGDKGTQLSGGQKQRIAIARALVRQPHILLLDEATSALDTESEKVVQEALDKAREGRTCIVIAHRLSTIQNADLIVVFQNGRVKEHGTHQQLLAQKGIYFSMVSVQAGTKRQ", "assay": "P-glycoprotein substrate transport blockade – cell-based (AID 377; in the data active = fluorescence slope change above about 50%)", "conditions": "MDR1-expressing cells, fluorescent substrate accumulation slope; stronger effect = higher value; concentration not given here"}, "[11]": {"assay": "growth inhibition, single agents and combos, LFS_MB_1R, cell-based, cisplatin or BGB combos, synergistic combos for chromothripsis tumors (AID 1671452; in the data active = inhibition above about 80%;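 also: cells exposed for 96 hours before readout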)", "conditions": "LFS_MB_1R medulloblastoma cells, stronger effect = higher value"}, "[12]": {"assay": "growth inhibition, single agents and combos, CRL2098, cell-based, BGB or cisplatin IC20 combos, synergistic combos for chromothripsis tumors (AID 1671454; in the data active = inhibition above about 80%;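 also: cells exposed for 96 h before readout; 0% = vehicle DMSO and 100% = killing by high DMSO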)", "conditions": "CRL2098 osteosarcoma cells, drug combinations, stronger effect = higher value"}, "[13]": {"assay": "growth inhibition, single agents and combos, HD-MB03, cell-based, BGB or cisplatin IC20 combos, synergistic combos for chromothripsis tumors (AID 1671455; in the data active = inhibition above about 83%;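 also: 0% = vehicle DMSO and 100% = high DMSO as cytotoxic control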)", "conditions": "HD-MB03 medulloblastoma cells, stronger effect = higher value"}, "[14]": {"assay": "growth inhibition, single agents and combos, UWB1.289, cell-based, BGB or cisplatin combos, synergistic combos for chromothripsis tumors (AID 1671456; in the data active = inhibition above about 80%;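 also: cells exposed to compound for four days; 0% = vehicle DMSO and 100% = killing by high DMSO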)", "conditions": "UWB1.289 ovarian carcinoma cells, stronger effect = higher value"}, "[15]": {"assay": "growth inhibition, single agents and combos, LFS_MB_2R, cell-based, cisplatin combos, synergistic combos for chromothripsis tumors (AID 1671457; in the data active = inhibition above about 80%;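 also: cells exposed to compound for four days before readout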)", "conditions": "LFS_MB_2R medulloblastoma cells, stronger effect = higher value"}, "[16]": {"assay": "UWB1.289_BRCA1 ovarian cancer growth, cell-based, BGB or cisplatin combinations (AID 1671459; in the data active = inhibition above about 80%)", "conditions": "UWB1.289 BRCA1 ovarian carcinoma, drug combinations, stronger effect = higher value"}, "[17]": {"assay": "drug combination toxicity in non-malignant astrocytes – cell-based, BGB or cisplatin IC20 combos, cytotoxicity control for chromothriptic childhood tumor combination screen (AID 1671460; in the data active = inhibition above about 80%;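 also: cells exposed to compounds for 96 hours before viability readout; 0% = vehicle and 100% = killing control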)", "conditions": "Human astrocytes, viability inhibition, drug combinations, at 0.5 µM, stronger effect = higher value"}, "[18]": {"assay": "BT084 cell growth, single and combined drugs, ICGC_MB145, cisplatin and BGB IC40 combos (AID 1671461; in the data active = inhibition above about 80%;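 also: cells exposed to drugs for 96 hours; 0% = vehicle DMSO and 100% = high DMSO full killing control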)", "conditions": "BT084 medulloblastoma cells, drug combinations, stronger effect = higher value"}, "[19]": {"assay": "RCMB18 cell growth, single agent and combined, cisplatin and BGB IC40 combos (AID 1671462; in the data active = inhibition above about 80%;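 also: cells exposed to compound for four days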)", "conditions": "RCMB18 medulloblastoma cells, stronger effect = higher value"}, "[20]": {"assay": "CRL1545 cell growth, single agent and combined, cisplatin and BGB IC20 combos (AID 1671464; in the data active = inhibition above about 80%;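 also: cells exposed to compound for 96 hours before readout; 0% = vehicle DMSO and 100% = high DMSO killing control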)", "conditions": "CRL1545 osteosarcoma cells, stronger effect = higher value"}, "[21]": {"conditions": "measured here: combination with cisplatin, at 0.5 µM"}, "[22]": {"conditions": "measured here: combination with cisplatin, at 5 µM"}}, "note": "Inconclusive results are not listed. Activity calls are given as the source filed them. Unless noted, the limit is not given here; nearly all actives have AC50 up to about 30 µM.", "data": [{"smiles": "CCCCCCCCCCCCCCCCCCCCCCO", "values": [{"measurement": "outcome", "setting": "[1]", "value": "inactive"}, {"measurement": "outcome", "setting": "[2]", "value": "inactive"}, {"measurement": "outcome", "setting": "[3]", "value": "inactive"}, {"measurement": "outcome", "setting": "[4]", "value": "inactive"}, {"measurement": "outcome", "setting": "[5]", "value": "inactive"}, {"measurement": "outcome", "setting": "[6]", "value": "inactive"}, {"measurement": "outcome", "setting": "[7]", "value": "inactive"}, {"measurement": "luciferase signal", "setting": "[8]", "value": "140 AU (inactive)"}]}, {"smiles": "CCCN(CCC)CCc1cccc2c1CC(=O)N2", "values": [{"measurement": "luciferase signal", "setting": "[8]", "value": "48 AU (inactive)"}, {"measurement": "z-score", "setting": "[9]", "value": "0.47 (inactive)"}]}, {"smiles": "OC(CCN1CCCCC1)(c1ccccc1)C1CC2C=CC1C2", "note": "(configuration not stated)", "values": [{"measurement": "fluorescence slope change", "setting": "[10]", "value": "23% (inactive)"}, {"measurement": "outcome", "setting": "[1]", "value": "inactive"}, {"measurement": "outcome", "setting": "[2]", "value": "inactive"}, {"measurement": "outcome", "setting": "[4]", "value": "inactive"}, {"measurement": "outcome", "setting": "[5]", "value": "inactive"}, {"measurement": "outcome", "setting": "[6]", "value": "inactive"}, {"measurement": "outcome", "setting": "[7]", "value": "inactive"}, {"measurement": "luciferase signal", "setting": "[8]", "value": "60 AU (inactive)"}, {"measurement": "z-score", "setting": "[9]", "value": "-0.86 (inactive)"}]}, {"smiles": "COc1c(C)c2c(c(O)c1C/C=C(\\C)CCC(=O)OCCN1CCOCC1)C(=O)OC2", "values": [{"measurement": "outcome", "setting": "[5]", "value": "inactive"}, {"measurement": "z-score", "setting": "[9]", "value": "1.7 (inactive)"}]}, {"smiles": "CCN(C)C(=O)Oc1cccc([C@H](C)N(C)C)c1", "values": [{"measurement": "outcome", "setting": "[1]", "value": "inactive"}, {"measurement": "outcome", "setting": "[5]", "value": "inactive"}, {"measurement": "z-score", "setting": "[9]", "value": "0.825 (inactive)"}]}, {"smiles": "Cn1c(=O)c2c(ncn2CC2OCCO2)n(C)c1=O", "values": [{"measurement": "outcome", "setting": "[3]", "value": "inactive"}, {"measurement": "outcome", "setting": "[4]", "value": "inactive"}, {"measurement": "outcome", "setting": "[6]", "value": "inactive"}, {"measurement": "outcome", "setting": "[7]", "value": "inactive"}, {"measurement": "z-score", "setting": "[9]", "value": "0.585 (inactive)"}]}, {"smiles": "CNC1CCCN(c2c(F)cc3c(=O)c(C(=O)O)cn(C4CC4)c3c2OC)C1", "note": "(configuration not stated)", "values": [{"measurement": "outcome", "setting": "[1]", "value": "inactive"}, {"measurement": "outcome", "setting": "[3]", "value": "inactive"}, {"measurement": "outcome", "setting": "[4]", "value": "inactive"}, {"measurement": "outcome", "setting": "[6]", "value": "inactive"}, {"measurement": "outcome", "setting": "[7]", "value": "inactive"}, {"measurement": "inhibition", "setting": "[11]; at 0.5 µM", "value": "-44.6% (inactive)"}, {"measurement": "inhibition", "setting": "[11]; measured here: combination with BGB IC40, at 0.05 µM", "value": -12.2, "unit": "%"}, {"measurement": "inhibition", "setting": "[11]; [21]", "value": -60.6, "unit": "%"}, {"measurement": "inhibition", "setting": "[11]; [22]", "value": -26, "unit": "%"}, {"measurement": "inhibition", "setting": "[12]; at 0.5 µM", "value": "-81.1% (inactive)"}, {"measurement": "inhibition", "setting": "[12]; measured here: combination with BGB at IC20, at 0.5 µM", "value": -82.3, "unit": "%"}, {"measurement": "inhibition", "setting": "[12]; measured here: combination with cisplatin at IC20, at 0.5 µM", "value": -105, "unit": "%"}, {"measurement": "inhibition", "setting": "[13]; at 0.5 µM", "value": "-11% (inactive)"}, {"measurement": "inhibition", "setting": "[13]; measured here: combo with BGB at IC20, at 0.5 µM", "value": -20.4, "unit": "%"}, {"measurement": "inhibition", "setting": "[13]; measured here: combo with cisplatin at IC20, at 0.5 µM", "value": -17.8, "unit": "%"}, {"measurement": "inhibition", "setting": "[14]; at 0.5 µM", "value": "-14.8% (inactive)"}, {"measurement": "inhibition", "setting": "[14]; measured here: inhibition with BGB combination, at 0.05 µM", "value": -34.6, "unit": "%"}, {"measurement": "inhibition", "setting": "[14]; measured here: inhibition with cisplatin combination, at 0.05 µM", "value": 0.742, "unit": "%"}, {"measurement": "inhibition", "setting": "[15]; at 0.5 µM", "value": "-13.2% (inactive)"}, {"measurement": "inhibition", "setting": "[15]; [21]", "value": -14.1, "unit": "%"}, {"measurement": "inhibition", "setting": "[15]; [22]", "value": -12.8, "unit": "%"}, {"measurement": "inhibition", "setting": "[16]; BGB combination, concentration series, at 5 µM", "value": -8.91, "unit": "%"}, {"measurement": "inhibition", "setting": "[16]; at 0.5 µM", "value": "-19.1% (inactive)"}, {"measurement": "inhibition", "setting": "[16]; cisplatin combination, concentration series, at 5 µM", "value": -12.5, "unit": "%"}, {"measurement": "inhibition", "setting": "[17]", "value": "2.51% (inactive)"}, {"measurement": "inhibition", "setting": "[17]; measured here: combo with BGB IC20", "value": -0.992, "unit": "%"}, {"measurement": "inhibition", "setting": "[17]; measured here: combo with cisplatin IC20", "value": -5.96, "unit": "%"}, {"measurement": "inhibition", "setting": "[18]; at 0.5 µM", "value": "-3.94% (inactive)"}, {"measurement": "inhibition", "setting": "[18]; cisplatin combination, at 0.5 µM", "value": -12.4, "unit": "%"}, {"measurement": "inhibition", "setting": "[18]; cisplatin combination, at 5 µM", "value": -20.7, "unit": "%"}, {"measurement": "inhibition", "setting": "[18]; measured here: BGB IC40 combination 0.05 uM, at 0.05 µM", "value": -4.46, "unit": "%"}, {"measurement": "inhibition", "setting": "[18]; single agent, at 5 µM", "value": -9.28, "unit": "%"}, {"measurement": "inhibition", "setting": "[19]; at 0.5 µM", "value": "-11% (inactive)"}, {"measurement": "inhibition", "setting": "[19]; cisplatin combo, at 5 µM", "value": -11, "unit": "%"}, {"measurement": "inhibition", "setting": "[19]; measured here: BGB IC40 combination, at 0.05 µM", "value": -0.266, "unit": "%"}, {"measurement": "inhibition", "setting": "[19]; [21]", "value": -4.57, "unit": "%"}, {"measurement": "inhibition", "setting": "[19]; single agent, at 5 µM", "value": -28, "unit": "%"}, {"measurement": "inhibition", "setting": "[20]; at 0.5 µM", "value": "-47.5% (inactive)"}, {"measurement": "inhibition", "setting": "[20]; measured here: with BGB IC20 combination, at 0.5 µM", "value": -52.5, "unit": "%"}, {"measurement": "inhibition", "setting": "[20]; measured here: with cisplatin IC20 combination, at 0.5 µM", "value": -45, "unit": "%"}, {"measurement": "inhibition", "setting": "[20]; single agent, at 0.05 µM", "value": 2.8, "unit": "%"}, {"measurement": "inhibition", "setting": "[20]; single agent, at 5 µM", "value": -16.1, "unit": "%"}]}, {"smiles": "CC(S)C(=O)NCC(=O)O", "note": "(configuration not stated)", "values": [{"measurement": "outcome", "setting": "[1]", "value": "inactive"}, {"measurement": "outcome", "setting": "[5]", "value": "inactive"}, {"measurement": "outcome", "setting": "[7]", "value": "inactive"}]}, {"smiles": "CN(C)CCN(Cc1ccc(Cl)cc1)c1ccccn1", "values": [{"measurement": "fluorescence slope change", "setting": "[10]", "value": "92.6% (active)"}, {"measurement": "outcome", "setting": "[1]", "value": "inactive"}, {"measurement": "outcome", "setting": "[5]", "value": "inactive"}]}, {"smiles": "Cc1cc(=O)oc2cc(O)ccc12", "values": [{"measurement": "outcome", "setting": "[1]", "value": "inactive"}, {"measurement": "outcome", "setting": "[2]", "value": "inactive"}, {"measurement": "outcome", "setting": "[4]", "value": "inactive"}, {"measurement": "outcome", "setting": "[5]", "value": "inactive"}, {"measurement": "outcome", "setting": "[6]", "value": "inactive"}]}]}
